PubChem BioAssay (NCI)
Compounds without any hit were thinned out: in the full panel of roughly 83,000, 20% have a hit.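 Single-dose data. Exposure time 48 hours. Values below 10 considered active.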 Calls of active or inactive are those of the source.

system: MDA-MB-468 breast; assay: NCI-60 one-dose screen, 48 h (100 = growth as untreated, 0 = no growth, -100 = all killed); settings: 10 µM unless noted

Compound | growth
c1ccc(OCC[P+](c2ccccc2)(c2ccccc2)c2ccccc2)cc1 | -18.1% (active)
S=C(NCCNC(=S)[S][Sn]([c]1ccccc1)([c]1ccccc1)[c]1ccccc1)[S][Sn]([c]1ccccc1)([c]1ccccc1)[c]1ccccc1 | -97.9% (active)
NC(=O)C12C(=O)NC(=O)C1(C(=O)O)C21CCCC1 (stereo not given) | 112% (inactive)
O=C1/C(=C/c2cccc(F)c2)CN(C(=O)C(Cl)Cl)C/C1=C\c1cccc(F)c1 | -47.4% (active)
Cc1cc(C(=O)NN)c(C#N)c(=O)[nH]1 | 122% (inactive)
C[C@H]1O[C@@H](O[C@H]2[C@@H](O)C[C@H](O[C@H]3[C@@H](O)C[C@H](O[C@H]4CC[C@]5(C)C6C[C@@H](O)[C@]7(C)[C@@H](C8=CC(=O)OC8)CC[C@]7(O)C6CC[C@@H]5C4)O[C@@H]3C)O[C@@H]2C)C[C@H](O)[C@@H]1O (stereo not given in full) | -61.7% (active)
CC12O[C@H](C[C@@H](OC(=O)c3ccccc3)[C@H]1O)n1c3ccccc3c3c4c(c5c6ccccc6n2c5c31)C(=O)NC4=O | 81.1% (inactive)
O=C(O)c1cn(C2CC2)c2cc(N3CCN(C(=O)CSc4nnc(-c5ccc(Cl)cc5)n4-c4ccccc4)CC3)c(F)cc2c1=O | 101% (inactive)
CCOc1ccc(Br)cc1/C=C(\C#N)c1ccc([N+](=O)[O-])cc1 | 51.7% (inactive)
CCOC(=O)C1CCNC(=O)C1=O (stereo not given) | 99.5% (inactive)
OC(c1cccc(OCc2ccccc2)c1)c1nnc(-c2ccccc2)o1 (stereo not given) | 64.8% (inactive)
C=CCn1c(SCC(=O)Nc2ccc(/C(C)=N/O)cc2)nnc1-c1cc(-c2ccc(S(N)(=O)=O)cc2)nc2ccccc12 | 57% (inactive)
CC(C)C[C@H](NC(=O)Cn1cccc(CNC(=O)c2ccccc2)c1=O)B(O)O | -19.5% (active)
Clc1ccc(N/N=C/c2ccccn2)nc1 | -48.3% (active)
COc1ccc(C2CC(c3ccc(Nc4ccnc5cc(Cl)ccc45)cc3)=NN2C=O)cc1 (stereo not given) | 9.91% (active)
CCOC(=O)c1cc(C(=O)c2cc(OC)c(OC)c(OC)c2)n2c1ccc1ccccc12 | 1.54% (active)
O=C1c2cccc3cccc(c23)C(=O)N1N1C(=O)c2cccc3c(N4CCOCC4)ccc(c23)C1=O | 99.9% (inactive)
CNC(=O)c1cc(COc2nnc(Nc3ccc(Cl)cc3)c3ccoc23)ccn1 | 65% (inactive)
COc1cc(N)c2ncccc2c1SC | 107% (inactive)
N#Cc1c(-c2ccccc2)[nH]c2ncc(-c3ccccc3)n2c1=O | 91.8% (inactive)

Compound | growth
C=C(C)[C@@H]1CC[C@]2(CN)CC[C@]3(C)[C@H](CC[C@@H]4[C@@]5(C)CCCNC(C)(C)[C@@H]5CC[C@]43C)[C@@H]12 | -65.5% (active)
Clc1ccc2c(N3CCN(c4ccnc(NC5CCCCC5)n4)CC3)ccnc2c1 | 29.4% (inactive)
Cc1ccc(C(=Nc2ccccc2)N=P(c2ccccc2)(c2ccccc2)c2ccccc2)cc1 | -83% (active)
COc1ccc(NC(=O)c2ccoc2COc2ccccc2)cc1 | 116% (inactive)
C#Cc1ccc(C(=O)NCc2ccc(/C=C/C(=O)c3nccn3C)cc2)cc1 | 18% (inactive)
COc1ccc(Cn2cc3c(c2-c2cc(OC)c(OC)c(OC)c2)CCc2cnoc2-3)cc1N | -10.1% (active)
Cc1cc(Nc2ccc(C)c(Cl)c2)n2nc(C(F)(F)F)nc2n1 | 36.5% (inactive)
C(=N\Nc1ncc(-c2cc3cc4c(cc3o2)OCO4)s1)/c1ccco1 | 27.3% (inactive)
CCOC(=O)/C(C#N)=C\c1c[nH]c2ccccc12 | 97.4% (inactive)
O=C1/C(=C/c2ccc(-c3ccc(Br)cc3)o2)SC(=S)N1CCc1ccc(O)cc1 | 90.2% (inactive)
Cc1cc(NC(=O)Nc2cccc3ccccc23)no1 | 107% (inactive)
COc1cc(NC(=O)COc2cc(C)nc3ccc(OC)cc23)cc(OC)c1 | 76.3% (inactive)
N#Cc1c(-c2cccs2)c(C#N)c(=O)n(Cc2nc3ccccc3[nH]2)c1N | 88.5% (inactive)
CCOc1ccccc1Cn1ccnc1CCc1c(Cl)c(O)cc(O)c1C(=O)OC | 106% (inactive)
COc1cc(-c2c3c(c(Br)n2Cc2ccccc2)-c2nc(N)sc2CC3)cc(OC)c1OC | 73.4% (inactive)
CCNC(=S)n1nc(SC)c(C(=O)OCC)c1N | 114% (inactive)
CC1(C)CC[C@]23CC[C@]4(C)[C@H](CC[C@@H]5[C@@]6(C)C/C(=C/O)C(=O)C(C)(C)[C@@H]6CC[C@]54C)[C@H]2[C@H]1OC3 | 119% (inactive)
C[C@@H]1C(=O)N(C[C@H](Cc2ccccc2)NC(=O)OCc2ccccc2)[C@]1(Cc1ccccc1)C(=O)OC(C)(C)C | 46.7% (inactive)
COc1cccc(-c2nn(-c3ccccc3)cc2-c2ccnc(NCCNS(=O)(=O)c3cccc(F)c3)c2)c1 | 15.8% (inactive)
CC(C)C1=CC2=C(C=O)C[C@@H]3[C@](C)(CCC[C@@]3(C)C(=O)OCC#CCN3CCCC3)[C@H]2CC1 | 51.3% (inactive)
